Consider nine compounds from PubChem BioAssay (Tox21).

Unmarked numbers belong to inactive results. Results filed as inconclusive are left out. Activity calls are given as the source filed them. Unless noted, calls come from the whole dose curve; as a rule, active = well fitted curve in the direction sought with a large enough effect in the repeat runs; inconclusive = weak or mixed curves; inactive = no such curve, though single readings can be large; an effect the other way counts as inactive or inconclusive.

A short description of experiment [1]: qHTS assay to identify small molecule agonists of the constitutive androstane receptor (CAR) signaling pathway - cell viability counter screen (AID 1224836). Note: nearly all actives have a fitted effect of over 45% in size. The method, boiled down: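 HepG2-CYP2B6-hCAR, 2500 cells/well, 4 h pre-incubation; cpd 15 conc + PK11195 0.75 uM final; 23 h, 37 C/5% CO2; CellTiter-Fluor, fluorescence.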
The nature of experiment [2]: qHTS assay to identify small molecule antagonists of the constitutive androstane receptor (CAR) signaling pathway - cell viability counter screen (AID 1224837). Note: nearly all actives have a fitted effect of over 45% in size. Note: potency is the fitted concentration of half-maximal effect. The method, boiled down: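 Read-out: CellTiter-Fluor fluorescence after 23 hr at 37 C/5% CO2. Cells: HepG2 double-stable for hCAR and CYP2B6-2.2kb. Compounds tested at 15 concentrations in the presence of CITCO, final concentration 50 nM.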

Experiment [3] concerns the target Nuclear receptor subfamily 1 group I member 3 (Homo sapiens) (UniProt Q14994). Briefly: qHTS assay to identify small molecule agonists of the constitutive androstane receptor (CAR) signaling pathway (AID 1224839).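 For activation: HepG2 cells stably carrying human CAR and a CYP2B6 luciferase reporter.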 Note: nearly all actives have a fitted effect of over 15% in size. Note: potency is the fitted concentration of half-maximal effect. The method, boiled down: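 HepG2-CYP2B6-hCAR cells, 2500/well, 4 h pre-incubation; compounds 15 conc.; PK11195 0.75 uM final; 24 h, 37 C/5% CO2; ONE-Glo luciferase read.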
On the technique in general: In qHTS, concentration-response curves come from the screen itself.

Experiment [4] is described as follows: qHTS assay to identify small molecule antagonists of the estrogen related receptor signaling pathway with the pleiotropic PPARgamma coactivator (PGC) from Tox21 10K library - cell viability counter screen (AID 1224840; active = well fitted cell-killing curve with a large enough effect in the repeat runs, not every such curve was filed as active; note: nearly all actives have a fitted effect of over 40% in size). The gist of the method:
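Fluorescence read-out of CellTiter-Fluor viability reagent, added after cells had been exposed to compound in DMSO for 17.5 h at 37 C; 30 min development at 37 C/5% CO2. Cells: PGC/ERR line, 2,000/well.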

Experiment [5] concerns the target Thyrotropin receptor (Homo sapiens) (UniProt P16473). Kind of experiment: qHTS assay to identify small molecule agonists of the thyroid stimulating hormone receptor (TSHR) signaling pathway (AID 1224843; calls by dose curve; note: nearly all actives have a fitted effect of over 45% in size). The method, boiled down: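 Using 15 concentrations per compound in triplicate, cAMP production was monitored in TSHR-HEK293 cells after 30 min compound incubation at RT; HTRF reagents followed, with fluorescence intensity recorded after 1 h.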

Experiment [6] in a line: qHTS assay to identify small molecule agonists of the hypoxia (HIF-1) signaling pathway - cell viability counter screen (AID 1224844; calls by dose curve; note: nearly all actives have a fitted effect of over 50% in size). The gist of the method:
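CellTiter-Glo luminescence read-out, 30 min RT, taken in the same wells as the beta-lactamase HRE reporter assay; HRE-bla ME-180 cells, 0.5% dialyzed FBS, 17 hr compound treatment at 37C, 5% CO2.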

The nature of experiment [7]: qHTS assay to identify small molecule agonists of H2AX (AID 1224845; active = well fitted activation curve with a large enough effect in the signal ratio in the repeat runs, not every such curve was filed as active; the % refers to the signal ratio). The method, boiled down:
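Wild-type CHO-K1 cells plated overnight, then exposed 3 hr at 37C to compounds at 15 concentrations (0.76% DMSO). Lysed, then HTRF anti-pH2AX(S139)-cryptate/anti-H2AX-d2 detection after 24 hr at room temperature; emissions 665 and 620 nm.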

A short description of experiment [8]: qHTS assay to identify small molecule agonists of the hypoxia (HIF-1) signaling pathway (AID 1224846; active = well fitted activation curve with a large enough effect in the signal ratio in the repeat runs, not every such curve was filed as active; the % refers to the signal ratio). The gist of the method:
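Beta-lactamase FRET read-out (CCF4-AM substrate) from ME-180 cells carrying an HRE-driven bla reporter, after 17 hrs compound exposure at 37C/5% CO2. Cells were seeded at 2,000 per well in 0.5% dialyzed FBS medium and preincubated 5 hrs.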

A short description of experiment [9]: qHTS RealTime-Glo MT Cell Viability Assay in HepG2 cells - 24 hour (AID 1224867). Note: nearly all actives have a fitted effect of over 50% in size. The method, boiled down:
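Luminescence read-out: viable HepG2 cells reduce a prosubstrate to a NanoLuc substrate, giving a signal proportional to live cell number. Reads taken at 0, 8, 16, 24, 32 and 40 h of compound exposure at 37 C.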

Experiment [10] is described as follows: qHTS RealTime-Glo MT Cell Viability Assay in HEK293 cells - 32 hour (AID 1224868). Note: nearly all actives have a fitted effect of over 50% in size. Note: potency is the fitted concentration of half-maximal effect. The gist of the method:
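Nonlytic real-time viability readout: viable cells convert prosubstrate to NanoLuc substrate, giving luminescence proportional to live cell number. HEK293, 600 cells/well, compound added after 5 h, continuous culture at 37 C.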

Experiment [11] can be described thus: qHTS RealTime-Glo MT Cell Viability Assay in HepG2 cells - 40 hour (AID 1224870). Note: nearly all actives have a fitted effect of over 50% in size. The gist of the method: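 HepG2 cells mixed with RealTime-Glo MT reagents (NanoLuc plus cell-permeant prosubstrate) were seeded at 600 cells/well, incubated 5 h at 37 C/5% CO2, then pinned with compounds in DMSO; nonlytic luminescence tracked viability during 40 h treatment.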

The target in experiment [12] is Nuclear receptor subfamily 1 group I member 3 (Homo sapiens) (UniProt Q14994). Kind of experiment: qHTS assay to identify small molecule antagonists of the constitutive androstane receptor (CAR) signaling pathway (AID 1224838).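 Note: HepG2 cells stably expressing hCAR with CYP2B6 luciferase reporter stimulated by CITCO; nearly all actives have a fitted effect of over 40% in size.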 The gist of the method: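 Read-out: ONE-Glo luciferase luminescence after 30 min at room temperature. HepG2-CYP2B6-hCAR double-stable cells, compounds in 15-point titration plus 50 nM CITCO final, 24 h at 37 C/5% CO2.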
Nuclear receptor subfamily 1 group I member 3 (Homo sapiens), sequence (Q14994 whole entry, looked up): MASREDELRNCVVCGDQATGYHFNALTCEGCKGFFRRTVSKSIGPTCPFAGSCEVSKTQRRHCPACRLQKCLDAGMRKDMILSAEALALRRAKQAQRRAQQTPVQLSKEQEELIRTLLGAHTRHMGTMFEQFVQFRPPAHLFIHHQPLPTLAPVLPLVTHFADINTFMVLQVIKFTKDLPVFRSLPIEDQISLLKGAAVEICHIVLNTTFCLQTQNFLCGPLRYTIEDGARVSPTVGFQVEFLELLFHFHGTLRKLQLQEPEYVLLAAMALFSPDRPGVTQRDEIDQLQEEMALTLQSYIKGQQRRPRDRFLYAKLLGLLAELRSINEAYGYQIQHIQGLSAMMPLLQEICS

A short description of experiment [13]: qHTS assay to identify small molecule agonists of the estrogen related receptor signaling pathway with the pleiotropic PPARgamma coactivator (PGC) from Tox21 10K library (AID 1224842). Note: nearly all actives have a fitted effect of over 15% in size. The method, boiled down: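 PGC/ERR reporter cells (NTP line) were seeded 2,000 per well, rested 6 h at 37 C/5% CO2, then pin-dosed with compounds in DMSO for 18 h at 37 C; luciferase read by One-Glo luminescence after 30 min at room temperature.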

Experiment [14] can be described thus: qHTS assay to identify small molecule antagonists of the estrogen related receptor (ERR) signaling pathway from Tox21 library (AID 1224848). Note: nearly all actives have a fitted effect of over 50% in size. Note: potency is the fitted concentration of half-maximal effect. The method, boiled down:
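Tox21 10K compounds in DMSO tested for ERR pathway antagonism in NTP's ERR cell line; 18 h, 37 C exposure; ONE-Glo luminescence.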

Experiment [15] can be described thus: qHTS assay to identify small molecule agonists of the estrogen related receptor (ERR) signaling pathway from Tox21 library (AID 1224849; calls by dose curve; note: nearly all actives have a fitted effect of over 15% in size). The settings on record: ERR reporter cell line, ONE-Glo luciferase, 18 h; at 92.4 µM (top of the series) unless noted. The method, boiled down: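 Luminescence readout (ONE-Glo, 30 min RT) after 18 h compound exposure at 37 C of NTP-supplied ERR reporter cells; cells were plated 6 h before compound addition by pin tool.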

Experiment [16] can be described thus: A CellTox Green Cytotoxicity Assay to monitor cytotoxicity in HEK293 cells - 0 hour (AID 1224869). Note: nearly all actives have a fitted effect of over 50% in size. The method, boiled down:
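Read-out: fluorescence of a cell-impermeant cyanine dye staining DNA of dead cells, proportional to cytotoxicity. HEK293, 600 cells/well with reagent, compound (23 nL DMSO) added after 5 h; reads at 0, 8, 16, 24, 32, 40 h.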

For experiment [17], the target named is Luciferin 4-monooxygenase (Photinus pyralis) (UniProt P08659). Briefly: qHTS assay to identify small molecule inhibitors of firefly luciferase (AID 1224835). Note: nearly all actives have a fitted effect of over 25% in size. Note: potency is the fitted concentration of half-maximal effect. The method, boiled down: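 Quantitative HTS format; KM concentrations of both substrates. Purified P. pyralis FLuc activity quantified from luminescence images.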
Luciferin 4-monooxygenase (Photinus pyralis), sequence (P08659 whole entry, looked up): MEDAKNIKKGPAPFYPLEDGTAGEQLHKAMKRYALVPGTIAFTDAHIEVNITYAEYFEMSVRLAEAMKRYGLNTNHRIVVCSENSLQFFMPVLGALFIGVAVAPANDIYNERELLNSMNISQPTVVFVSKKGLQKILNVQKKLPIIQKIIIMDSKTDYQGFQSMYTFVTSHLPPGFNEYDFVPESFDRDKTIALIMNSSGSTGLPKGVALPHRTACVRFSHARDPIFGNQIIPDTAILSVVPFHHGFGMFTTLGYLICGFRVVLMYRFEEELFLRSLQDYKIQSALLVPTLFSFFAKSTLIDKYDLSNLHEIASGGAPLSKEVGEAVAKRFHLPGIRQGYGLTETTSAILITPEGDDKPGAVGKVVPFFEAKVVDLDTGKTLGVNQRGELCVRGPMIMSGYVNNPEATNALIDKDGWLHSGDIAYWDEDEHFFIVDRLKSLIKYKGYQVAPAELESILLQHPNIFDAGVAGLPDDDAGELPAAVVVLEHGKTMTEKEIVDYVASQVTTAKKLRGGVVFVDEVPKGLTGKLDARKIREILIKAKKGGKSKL
Experiment [18] can be described thus: qHTS assay to identify small molecule antagonists of the estrogen related receptor signaling pathway with the pleiotropic PPARgamma coactivator (PGC) from Tox21 10K library (AID 1224841; call rule not given here; note: potency is the fitted concentration of half-maximal effect). The method, boiled down: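 Luminescence read-out (One-Glo luciferase reagent, 30 min at room temperature) from PGC/ERR cells exposed to DMSO-dissolved test compounds for 18 h at 37 C; cells, 2,000 per well, had been preincubated 6 h before compound transfer.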

Experiment [19] in a line: qHTS assay to identify small molecule agonists of H2AX - cell viability counter screen (AID 1224847; calls by dose curve; note: top concentration of the series differs between compounds; nearly all actives have a fitted effect of over 30% in size). The method, boiled down: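 Cells plated first: CHO-K1, 1000 per well in 10% FBS medium, incubated overnight at 37C. Then 15-point compound titration added (final DMSO 0.76%) for 3 hr. Finally CellTiter-Glo added and luminescence read.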
% is set by controls: 0 for no effect and ±100 for the full control effect.

Thyrotropin receptor (Homo sapiens), sequence (P16473 whole entry, looked up): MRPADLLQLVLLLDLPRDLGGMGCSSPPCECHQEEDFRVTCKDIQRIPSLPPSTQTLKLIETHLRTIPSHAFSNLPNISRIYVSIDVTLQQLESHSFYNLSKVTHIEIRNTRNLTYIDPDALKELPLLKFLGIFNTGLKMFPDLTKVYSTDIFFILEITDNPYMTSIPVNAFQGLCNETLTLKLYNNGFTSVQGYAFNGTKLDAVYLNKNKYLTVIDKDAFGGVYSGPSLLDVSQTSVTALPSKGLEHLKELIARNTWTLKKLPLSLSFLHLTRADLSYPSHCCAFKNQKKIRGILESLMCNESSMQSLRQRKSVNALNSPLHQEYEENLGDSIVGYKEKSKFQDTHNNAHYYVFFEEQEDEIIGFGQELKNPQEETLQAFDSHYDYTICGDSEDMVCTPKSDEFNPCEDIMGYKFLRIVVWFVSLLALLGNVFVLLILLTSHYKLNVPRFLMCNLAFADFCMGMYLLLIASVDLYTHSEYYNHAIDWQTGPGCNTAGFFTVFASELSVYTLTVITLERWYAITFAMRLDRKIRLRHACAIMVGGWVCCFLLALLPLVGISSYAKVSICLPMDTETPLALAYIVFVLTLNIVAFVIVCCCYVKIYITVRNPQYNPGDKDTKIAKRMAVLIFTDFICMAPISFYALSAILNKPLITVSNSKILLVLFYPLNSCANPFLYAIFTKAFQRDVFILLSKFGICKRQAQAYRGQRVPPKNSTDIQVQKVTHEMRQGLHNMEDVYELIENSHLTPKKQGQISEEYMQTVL

In the case of `CCc1ccc2c(c1)C(=O)c1ccccc1C2=O`, the Potency entry in [1], in experiment [2], in experiment [4], in experiment [5], in experiment [6] and in experiment [7] was “inactive” each time. The Potency entry in experiment [10] and in [11] was “inactive” in each case. Moreover, the Potency in [3] is 27.3 µM (active). The compound was called inactive in [8] and in experiment [9].

As to `C[C@]12CCC(=O)C=C1[C@@H]1C[C@@H]1[C@H]1[C@@H]3[C@@H]4C[C@@H]4[C@@]4(CCC(=O)O4)[C@@]3(C)CC[C@@H]12`, the Potency entry in experiment [1], in experiment [2], in experiment [12], in [3], in [4] and in experiment [13] was “inactive” each time. In addition, the Potency result in experiment [6], in experiment [7] and in experiment [16] was “inactive” in each case. In addition, in [8], the call was inactive. Also, the Potency in experiment [14] was 26.6 µM (active). Moreover, the activity change, positive = activation in [15] is -43.4% [at 42.5 µM].

For `Cc1c(-c2cccnc2)c2ccccc2n1CCCCC(=O)O`, the Potency in experiment [17] was 39.9 µM (active). The Potency result in experiment [1], in experiment [12], in experiment [4], in experiment [18], in experiment [6] and in experiment [7] was “inactive” in each case. In addition, the Potency entry in experiment [19], in [14], in experiment [10], in experiment [16] and in experiment [11] was “inactive” throughout. For the same compound, the compound was classed as inactive in [8] and in experiment [9]. For the same compound, the activity change, positive = activation in experiment [15] was -5.77%.

As to `O=C(N[C@@H](Cc1ccccc1)[C@@H](O)C(=O)N1C[C@@H](O)[C@@H](O)C1)c1cc2cc(Cl)ccc2[nH]1`, the Potency entry in experiment [17], in experiment [1], in experiment [2], in experiment [13], in experiment [5] and in [6] was “inactive” in each case. Further, the Potency entry in [7], in [19], in [16] and in experiment [11] was “inactive” in each case. The Potency in experiment [18] and in [14] was 54.5 µM (active) each time. Further, the call in experiment [8] and in experiment [9] was inactive. In experiment [15], the activity change, positive = activation was -40.7%.

`CC(C)CC(C)(C)C`: the Potency entry in [17], in experiment [1], in experiment [12], in [4], in experiment [13] and in experiment [5] was “inactive” each time. Besides, the Potency result in experiment [7], in experiment [19] and in experiment [11] was “inactive” each time. Besides, the Potency in [3] is 63.4 µM (active). In addition, the compound was classed as inactive in [8] and in experiment [9]. Moreover, the activity change, positive = activation in experiment [15] is -31.7%.

For the compound `O=C(OCCCCCOC(=O)c1ccccc1)c1ccccc1`, the Potency result in experiment [1], in experiment [2], in experiment [12], in [3], in experiment [4] and in experiment [18] was “inactive” in each case. The Potency result in [13], in experiment [6], in experiment [7], in experiment [19], in [14] and in experiment [16] was “inactive” in each case. Besides, the Potency result in [11] was “inactive”. The compound was classed as inactive in experiment [8] and in [9]. Also, the activity change, positive = activation in experiment [15] is 7.15%.

On to `Nc1ccccc1Nc1ccccc1`, for which the Potency entry in experiment [1], in [6], in experiment [16] and in [11] was “inactive” throughout. Moreover, the Potency in [3] was 54.6 µM (active). The compound was classed as inactive in experiment [8] and in experiment [9].

With `Cc1nc2sccn2c(=O)c1CCN1CCC(=C(c2ccc(F)cc2)c2ccc(F)cc2)CC1`, the Potency result in experiment [17], in experiment [1], in experiment [2], in [3], in experiment [4] and in [13] was “inactive” in each case. Besides, the Potency entry in experiment [7], in [16] and in experiment [11] was “inactive” in each case. Besides, the Potency was 26.6 µM (active) in experiment [14] and 3.38 µM (active) in [10]. For the same compound, in [15], the activity change, positive = activation is -44.9% [at 42.5 µM]. Further, the compound was called inactive in experiment [9].

Take `CCOc1cc(OCC)c(C(C)=O)cc1OCC`: the Potency entry in experiment [17], in [18], in experiment [13], in [5], in experiment [6] and in [7] was “inactive” in each case. The Potency result in experiment [19] and in experiment [16] was “inactive” in each case. Besides, the Potency was 26.8 µM (active) in [2], 23.9 µM (active) in experiment [3] and 21.5 µM (active) in experiment [10]. Besides, the activity change, positive = activation in experiment [15] is -33.9%. Further, the result in [9] was inactive.
